# Records with an inconclusive call do not appear. Calls of active or inactive are those of the source. Unless noted, calls come from the whole dose curve; as a rule, active = well fitted curve in the direction sought with a large enough effect; inconclusive = small, poorly fitted or top-dose-only effect, or another doubt; inactive = no such curve, though single readings can be large; an effect the other way counts as inactive or inconclusive.
# Columns and labels:
# [1] = Quantitative High-Throughput drug screen in 47 multiple myeloma cell lines against the NCATS MIPE library collection: PCM6_Riken cell viability assay (AID 1919870); note: nearly all actives have a fitted effect of over 30% in size; note: potency is the fitted concentration of half-maximal effect
# Procedure, shortened: (§1)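 MIPE 4.0 approved/investigational drugs; 500 cells/well; 48 h 37 °C humidified 5% CO2; CTG luminescence readout; DMSO = 100%, media = 0% viability.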
# [2] = Quantitative High-Throughput drug screen in 47 multiple myeloma cell lines against the NCATS MIPE library collection: OPM2_DSMZ cell viability assay (AID 1919872); note: nearly all actives have a fitted effect of over 30% in size; note: potency is the fitted concentration of half-maximal effect
# Procedure, shortened: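 Inhibition of cell viability is measured here. Each line was plated at 500 cells per well, treated with MIPE 4.0 drugs, kept 48 hours at 37C, then assayed for ATP content by CellTiter-Glo luminescence.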
# [3] = Quantitative High-Throughput drug screen in 47 multiple myeloma cell lines against the NCATS MIPE library collection: KMS11_JCRBsus cell viability assay (AID 1919873); note: nearly all actives have a fitted effect of over 50% in size; note: potency is the fitted concentration of half-maximal effect
# Procedure, shortened: as §1
# [4] = Quantitative High-Throughput drug screen in 47 multiple myeloma cell lines against the NCATS MIPE library collection: KMS28BM_JCRB cell viability assay (AID 1919874); note: nearly all actives have a fitted effect of over 35% in size; note: potency is the fitted concentration of half-maximal effect
# Procedure, shortened: as §1
# [5] = qHTS for identification of novel therapeutic agents for treatment of microphthalmiaassociated transcription factor (MiT) renal cell carcinoma (RCC) (AID 1963991); conditions: CellTiter-Glo, 48 h, stronger effect = lower value;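 note: curves scaled with 100% = DMSO viability and 0% = empty wells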
# Procedure, shortened: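 UOK109/UOK124/UOK145 (TFE3 fusions, three partners); 500 cells/well; MIPE v4.0, 1912 cpds, 11 conc.; 48 h, 37 C; CellTiter-Glo, 15 min RT; lum. Norm.: DMSO 100%, empty 0%.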
# [6] = qHTS drug screen for cell cycle checkpoint inhibitors in PARPi-resistant BRCA-mutant ovarian cancer cell lines. (AID 1963452; calls by dose curve; note: potency is the fitted concentration of half-maximal effect); conditions: PEO1/OlaR viability, CellTiter-Glo luminescence, 96 h; for Z-AUC: stronger effect = lower value
# Procedure, shortened: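 PEO1, PEO4 and PEO1/OlaR ovarian cancer cells, 600 per well, exposed 96 h at 37C to a dilution series. Viability read by CellTiter-Glo luminescence, normalized to DMSO and empty wells; activity summarized as Z-AUC.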
# [7] = Quantitative High-Throughput drug screen in 47 multiple myeloma cell lines against the NCATS MIPE library collection: RPMI8226_ATCC cell viability assay (AID 1919871); note: nearly all actives have a fitted effect of over 30% in size; note: potency is the fitted concentration of half-maximal effect
# Procedure, shortened: as §1
# [8] = Quantitative High-Throughput drug screen in 47 multiple myeloma cell lines against the NCATS MIPE library collection: PE2_PLB cell viability assay (AID 1919869); note: potency is the fitted concentration of half-maximal effect; nearly all actives have a fitted effect of over 35% in size
# Procedure, shortened: as §1
# [9] = qHTS profiling for inhibitors of Plasmodium falciparum proliferation (AID 504749);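 note: 0% = DMSO vehicle and full inhibition = artemisinin control; nearly all actives have a fitted effect of over 60% in size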; conditions: P. falciparum in erythrocytes, SYBR Green DNA, 72 h, at 28.7 µM (top of the series)
# Procedure, shortened: (§2)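 Parasite proliferation within erythrocytes, 72 h exposure. Endpoint: SYBR Green I fluorescence after overnight lysis at room temperature. Controls: 0.29 uM artemisinin, DMSO.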
# [10] = tested on: 3D7; test: as above; conditions: P. falciparum in erythrocytes, SYBR Green DNA, 72 h; series mostly up to 28.7 µM
# Procedure, shortened: as §2
# [11] = tested on: 7G8; test: as above; conditions: P. falciparum in erythrocytes, SYBR Green DNA, 72 h; series mostly up to 28.7 µM
# Procedure, shortened: as §2
# [12] = tested on: AA1029; test: as above; conditions: P. falciparum in erythrocytes, SYBR Green DNA, 72 h; series mostly up to 28.7 µM
# Procedure, shortened: as §2
# [13] = tested on: AS120; test: as above; conditions: P. falciparum in erythrocytes, SYBR Green DNA, 72 h; series mostly up to 28.7 µM
# Procedure, shortened: as §2
# [14] = tested on: ATS189; test: as above; conditions: P. falciparum in erythrocytes, SYBR Green DNA, 72 h; series mostly up to 28.7 µM
# Procedure, shortened: as §2
# [15] = tested on: ATS95; test: as above; conditions: P. falciparum in erythrocytes, SYBR Green DNA, 72 h; series mostly up to 28.7 µM
# Procedure, shortened: as §2
# [16] = tested on: C2A; test: as above; conditions: P. falciparum in erythrocytes, SYBR Green DNA, 72 h; series mostly up to 28.7 µM
# Procedure, shortened: as §2
# [17] = tested on: CP185; test: as above; conditions: P. falciparum in erythrocytes, SYBR Green DNA, 72 h; series mostly up to 28.7 µM
# Procedure, shortened: as §2
# [18] = tested on: CP191; test: as above; conditions: P. falciparum in erythrocytes, SYBR Green DNA, 72 h; series mostly up to 28.7 µM
# Procedure, shortened: as §2
# [19] = tested on: CP192; test: as above; conditions: P. falciparum in erythrocytes, SYBR Green DNA, 72 h; series mostly up to 28.7 µM
# Procedure, shortened: as §2
# [20] = TFE3-RCC UOK109 viability, measured here: UOK109 Z-AUC
# [21] = TFE3-RCC viability, measured here: UOK124 Z-AUC
# [22] = TFE3-RCC viability, measured here: UOK145 Z-AUC
# [23] = measured here: PEO1 parental Z-AUC
smiles,measurement,setting,value
O=C(C=Cc1c(C(=O)O)[nH]c2cc(Cl)cc(Cl)c12)Nc1ccccc1,Potency,[1],inactive
same,Potency,[2],inactive
same,Potency,[3],inactive
same,Potency,[4],inactive
same,z-score,[5]; [20],0.0645
same,z-score,[5]; [21],0.537
same,z-score,[5]; [22],0.334
Cc1c(Cn2c(C)nc3c(C(=O)O)cc(N4CCOCC4)cc32)cccc1C(F)(F)F,Potency,[2],inactive
same,Potency,[3],inactive
same,Potency,[4],inactive
same,Z-AUC,[6],0.672 (inactive)
same,Z-AUC,[6]; [23],0.875
same,Z-AUC,[6]; measured here: PEO4 Z-AUC,0.3
COc1cc2c(Nc3ccc(NC(=O)c4ccccc4)cc3)ncnc2cc1OCCCN1CCOCC1,Potency,[7],23.5 µM (active)
Cc1ccc(S(=O)(=O)Nc2cc(Cl)ccc2C(=O)Nc2nc(-c3ccccc3)cs2)cc1,Potency,[7],16.6 µM (active)
same,Potency,[3],10.5 µM (active)
same,Z-AUC,[6],-0.703 (inactive)
same,Z-AUC,[6]; [23],-0.778
same,Z-AUC,[6]; measured here: PEO4 Z-AUC,-1.08
Nc1cccc(-c2cc3c(Oc4cccc(O)c4)ncnc3[nH]2)c1,Potency,[8],14.8 µM (active)
same,Potency,[3],7.43 µM (active)
same,Potency,[4],20.9 µM (active)
same,Z-AUC,[6],-0.838 (inactive)
same,Z-AUC,[6]; [23],-0.58
same,Z-AUC,[6]; measured here: PEO4 Z-AUC,-0.859
Nc1nc(-c2nn(Cc3ccccc3F)c3ncccc23)nc(N)c1N1CCOCC1,Potency,[2],inactive
same,Potency,[4],inactive
same,Z-AUC,[6],-0.481 (inactive)
same,Z-AUC,[6]; [23],-0.352
same,Z-AUC,[6]; measured here: PEO4 Z-AUC,-0.594
N#Cc1c(O)c2c(-c3ccc(-c4ccccc4O)cc3)csc2[nH]c1=O,Potency,[1],inactive
same,Potency,[2],inactive
same,Potency,[3],inactive
same,Z-AUC,[6],0.825 (inactive)
same,Z-AUC,[6]; [23],1.08
same,Z-AUC,[6]; measured here: PEO4 Z-AUC,1.07
same,z-score,[5]; [20],0.657
same,z-score,[5]; [21],0.453
same,z-score,[5]; [22],0.62
O=C(Nc1cn[nH]c1-c1nc2ccc(CN3CCOCC3)cc2[nH]1)NC1CC1,Potency,[1],2.64 µM (active)
same,Potency,[7],10.5 µM (active)
same,Potency,[2],4.69 µM (active)
same,Potency,[4],1.05 µM (active)
same,Potency,[6],0.871 µM (active)
same,Z-AUC,[6]; [23],-1.15
same,Z-AUC,[6]; measured here: PEO4 Z-AUC,-1.9
CC(C)(C)c1cc(NC(=O)Nc2ccc(-c3cn4c(n3)sc3cc(OCCN5CCOCC5)ccc34)cc2)no1,Potency,[1],inactive
same,Potency,[2],5.26 µM (active)
same,Potency,[4],inactive
same,Z-AUC,[6],1.23 (inactive)
same,Z-AUC,[6]; [23],0.804
same,Z-AUC,[6]; measured here: PEO4 Z-AUC,0.987
COc1ccc2c(c1)CC[C@@H](CN(C)CC(=O)O)[C@H]2c1ccccc1,Potency,[1],1.66 µM (active)
same,Potency,[7],2.64 µM (active)
same,Potency,[3],0.662 µM (active)
same,Potency,[4],1.05 µM (active)
same,Z-AUC,[6],0.47 (inactive)
same,Z-AUC,[6]; [23],1.17
same,Z-AUC,[6]; measured here: PEO4 Z-AUC,1.29
O=C(O)CO.[NH2-].[NH2-].[Pt+2],Potency,[1],inactive
same,Potency,[7],inactive
same,Potency,[2],inactive
same,Potency,[3],inactive
same,Potency,[4],inactive
same,z-score,[5]; [20],0.642
same,z-score,[5]; [21],1.56
same,z-score,[5]; [22],1.18
same,"activity, negative = inhibition",[9]; parasite line A,12% (inactive)
same,"activity, negative = inhibition",[9]; parasite line B,15.6% (inactive)
same,Potency,[10],inactive
same,Potency,[11],inactive
same,Potency,[12],inactive
same,Potency,[13],inactive
same,Potency,[14],inactive
same,Potency,[15],inactive
same,Potency,[16],inactive
same,Potency,[17],inactive
same,Potency,[18],inactive
same,Potency,[19],inactive
CCc1cc2c(cc1N1CCC(N3CCOCC3)CC1)C(C)(C)c1[nH]c3cc(C#N)ccc3c1C2=O,Z-AUC,[6],0.0393 (inactive)
same,Z-AUC,[6]; [23],-0.229
same,Z-AUC,[6]; measured here: PEO4 Z-AUC,-0.554

# — PubChem BioAssay (NCATS)
